Reference: PubChem BioAssay
Results filed as inconclusive are left out. The source made the active and inactive calls.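 Rule for the calls, unless noted: active = viability at or below 10% of carrier control in both of two separate runs; inconclusive = viability at or below 10% in only one of the two runs; inactive = the rest.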

Legend:
[1] = reducers of endogenous Her2 protein level, primary screen, SKBR3 breast tumor cells, AlphaScreen, ATP viability (AID 461;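 active = Her2 level under about 52% in both replicate screens, with viability over 70% of control, limit read from the data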;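 for Her2 level: lower value means less Her2 protein in the cells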;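 for viability: percent of carrier control wells set as 100% viability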); conditions: 18-24 h, measured here: SKBR3 viability, ATP luminescence, at 10 µM
[2] = biological target: Receptor tyrosine-protein kinase erbB-2 (Homo sapiens) (UniProt P04626); assay: as above; conditions: 18-24 h, at 10 µM, stronger effect = lower value
Chain of Receptor tyrosine-protein kinase erbB-2 (Homo sapiens) (P04626 whole entry, looked up): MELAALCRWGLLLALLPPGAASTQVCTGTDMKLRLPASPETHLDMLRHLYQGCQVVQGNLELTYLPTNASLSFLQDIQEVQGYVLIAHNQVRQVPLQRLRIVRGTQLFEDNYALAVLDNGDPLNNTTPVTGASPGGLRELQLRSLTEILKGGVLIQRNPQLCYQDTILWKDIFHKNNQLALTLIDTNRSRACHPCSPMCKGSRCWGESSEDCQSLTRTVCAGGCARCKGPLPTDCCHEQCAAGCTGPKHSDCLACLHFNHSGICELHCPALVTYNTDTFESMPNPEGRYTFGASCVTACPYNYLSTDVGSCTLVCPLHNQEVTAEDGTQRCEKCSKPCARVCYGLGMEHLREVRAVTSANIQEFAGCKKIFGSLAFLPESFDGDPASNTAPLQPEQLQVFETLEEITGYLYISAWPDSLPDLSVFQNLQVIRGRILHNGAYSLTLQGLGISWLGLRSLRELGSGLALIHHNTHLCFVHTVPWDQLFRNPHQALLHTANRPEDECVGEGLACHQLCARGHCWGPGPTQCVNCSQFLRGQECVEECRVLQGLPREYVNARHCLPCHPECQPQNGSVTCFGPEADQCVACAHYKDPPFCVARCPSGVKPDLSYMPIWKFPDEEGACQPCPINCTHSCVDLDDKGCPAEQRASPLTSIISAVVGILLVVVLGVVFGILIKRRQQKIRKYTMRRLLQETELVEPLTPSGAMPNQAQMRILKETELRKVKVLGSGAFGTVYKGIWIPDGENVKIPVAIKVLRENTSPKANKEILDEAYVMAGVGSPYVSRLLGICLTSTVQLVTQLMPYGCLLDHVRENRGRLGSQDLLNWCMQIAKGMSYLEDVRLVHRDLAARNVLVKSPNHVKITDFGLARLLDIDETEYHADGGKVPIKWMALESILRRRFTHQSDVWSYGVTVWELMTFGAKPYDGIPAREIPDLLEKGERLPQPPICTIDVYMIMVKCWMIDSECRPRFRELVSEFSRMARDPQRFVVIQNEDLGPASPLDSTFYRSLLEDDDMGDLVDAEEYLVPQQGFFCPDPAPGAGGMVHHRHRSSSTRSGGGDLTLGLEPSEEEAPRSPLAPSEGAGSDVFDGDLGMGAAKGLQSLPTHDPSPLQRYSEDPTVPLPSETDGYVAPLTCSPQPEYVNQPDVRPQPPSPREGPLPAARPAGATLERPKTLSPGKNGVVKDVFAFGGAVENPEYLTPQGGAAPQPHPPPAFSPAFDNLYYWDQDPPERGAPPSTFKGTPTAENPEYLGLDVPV

[3] = SK-BR-3 cell growth inhibitors, pilot screen, 24 h, human (AID 572); conditions: SK-BR-3 viability, CellTiter-Glo luminescence, at 10 µM, stronger effect = lower value;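 note: compound exposure lasted between 18 and 24 h rather than exactly 24 h; 100% = carrier-treated control wells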
[4] = HUVEC growth inhibition – cell-based, human, primary screen (AID 575;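 active = viability at or below 30% in both replicate assays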;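 note: 100% = median of untreated cell wells with 0.1% DMSO on each plate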); conditions: HUVEC proliferation, CellTiter-Glo luminescence, 72 h; at 10 µM; stronger effect = lower value
[5] = growth inhibitors of H69AR lung tumor, primary screen, human, duplicate replicates (AID 580;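 active = viability at or under a set limit in both replicates, limit being median viability minus 3 SD, cut at about 48% in these data, passing the limit was not always enough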;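 note: 100% = mean luminescence of untreated wells and 0% = no signal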); conditions: H69AR lung tumor cells viability, ATP luminescence, 72 h; at 10 µM; stronger effect = lower value
[6] = reversal of MRP1-mediated doxorubicin resistance, pilot screen, H69AR cells, doxorubicin co-treatment (AID 601;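 active = viability loss from added drug above about 55%, and viability with drug at most 40%, in both replicates, limit read from the data, passing the limit was not always enough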); conditions: CellTiter-Glo, 72 h, at 10 µM; for differential viability (reversal): stronger effect = higher value
[7] = 384-well plate pilot, post-Golgi transport modulator project, inhibition of yeast transport mutant growth (AID 636; in the data active = inhibition above about 31%); conditions: absorbance 615 nm, about 18 h, stronger effect = higher value
[8] = growth suppression of yeast trafficking mutant, preliminary HTS, modulators of trafficking downstream of Golgi apparatus project, 1536-format plate, OD 615 nm (AID 637; in the data active = inhibition above about 30%); conditions: yeast transport mutant growth, absorbance 615 nm, 18 h; stronger effect = higher value
[9] = OD615 S. cerevisiae growth inhibition, permissive medium, pilot counter-assay, permissive growth control for S. cerevisiae lifespan shortening project (AID 705;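 active = growth inhibition above 25% in both replicates, a cutoff set 3 SD above the mean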); conditions: OD615, 24 h, at 10 µM, stronger effect = higher value
[10] = Restrictive medium S. cerevisiae growth inhibition, OD615, pilot screen of yeast lifespan reduction project, restrictive growth control (AID 706;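 active = growth inhibition above a set limit, 3 SD over mean compound inhibition, in both replicates, cut at about 43% in these data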;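 note: modified DeaD lifespan yeast strain shifted to restrictive glucose medium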); conditions: OD615, 48 h, at 10 µM, stronger effect = higher value
[11] = viability gain of MRP-1-high H69AR cells under doxorubicin, pilot screen, MRP-1 activator project, CellTiter-Glo, duplicate (AID 807;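 active = viability increase at or above a cutoff of the median across tested compounds plus 3 SD, cut at about 8.5% in these data, passing the limit was not always enough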;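 note: compound pretreatment 18-22 h then 72 h combined with doxorubicin; 0% = doxorubicin alone and 100% = vehicle without doxorubicin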); conditions: H69AR viability with doxorubicin, CellTiter-Glo luminescence; at 10 µM; stronger effect = higher value
[12] = growth suppression of beta-catenin knockout HCT116, pilot screen, human colon tumor cells (AID 823;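 active = cell viability at or below a set limit in both duplicate runs, the limit being the all-compound median minus 4 SD, cut at about 23% in these data, passing the limit was not always enough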;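 note: 0% = wells killed by 20 µM Hyamine and 100% = untreated DMSO cell wells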); conditions: CellTiter-Glo, 60 h, at 10 µM, stronger effect = lower value
[13] = growth suppression of PTEN-deleted HCT116, pilot screen, cell-based, HCT116 clonal line, CellTiter-Glo (AID 824;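 active = viability at or below 27.92% in each of two runs, the all-compound median minus 4 SD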;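 note: 0% = 20 µM Hyamine control and 100% = vehicle cell control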); conditions: 60 h, at 10 µM, stronger effect = lower value
[14] = inhibitors of the yeast RAM network, pilot screen, dse1pr::URA3 reporter, 5-FOA selection (AID 869;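 active = inhibition over a set limit, the all-compound mean plus 3 SD, in both replicate runs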;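 note: 0% = DMSO wells with no growth and 100% = 10 µM 1-NA-PP1 with full growth; RAM network block rescues cells from 5-FOA so hits raise OD615 growth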); conditions: S. cerevisiae dse1pr::URA3 5-FOA growth, OD615, 2 d; at 10 µM; stronger effect = higher value; strain carries analog-sensitive mutant Cbk1 kinase
[15] = RAM signaling pathway blockade in yeast – S. cerevisiae, Pdr1DBD-CYC8 efflux-inhibited sensitized strain, primary screen (AID 1298;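 active = RAM network inhibition above 8.4% in each of two replicates, 3 SD over the compound average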;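 note: 0% = DMSO untreated cells without growth and 100% = 10 µM 1-NA-PP1 full growth; higher means more yeast growth rescued from 5-FOA killing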); conditions: S. cerevisiae cbk1-as DSE1-URA3 strain, 5-FOA growth OD615, 2 d; at 50 µM; stronger effect = higher value
[16] = H69AR cells + 2 uM doxorubicin, measured here: viability with 2 uM doxorubicin, stronger effect = lower value
[17] = H69AR cells, compound alone cytotoxicity

SMILES | viability [1] [%] | Her2 level [2] | viability [3] | viability [4] | viability [5] | differential viability (reversal) ([6]; H69AR cells + 2 uM doxorubicin) | viability [6, 16] [%] | viability [6, 17] [%] | inhibition [7] | inhibition [8] | growth inhibition [9] | growth inhibition [10] | viability increase [11] | viability [12] | viability [13] | inhibition [14] | RAM network inhibition [15]
COc1cccc(-c2cc(C(F)(F)F)nc(NCc3ccco3)n2)c1 | 108 | 94.5% (inactive) | 108% (inactive) | 61.6% (inactive) | 95.8% (inactive) | 8.14% (inactive) | 87.7 | 95.8 | -5.27% (inactive) | -1.48% (inactive) | 0.4% (inactive) | 18% (inactive) | -3.81% (inactive) | 70.9% (inactive) | 67.6% (inactive) | 2.38% (inactive) | 8.17% (inactive)
Cn1c(=O)oc2cc(S(=O)(=O)N3CCCC(C(=O)NCC4COc5ccccc5O4)C3)ccc21 (stereo not given) | 77 | 79.5% (inactive) | 77% (inactive) | 83.6% (inactive) | 94% (inactive) | 3.15% (inactive) | 90.9 | 94 | 0.8% (inactive) | -2.79% (inactive) | -11.9% (inactive) | -20.4% (inactive) | 3.09% (inactive) | 86% (inactive) | 90.4% (inactive) | 0.04% (inactive) | 4.73% (inactive)
Cc1c(-n2c(CN3C(=O)c4ccccc4C3=O)nc3ccccc3c2=O)c(=O)n(-c2ccccc2)n1C | 93.5 | 110% (inactive) | 93.5% (inactive) | 105% (inactive) | 101% (inactive) | 3.82% (inactive) | 97 | 101 | -1.76% (inactive) | 4.6% (inactive) | -2.33% (inactive) | 2.67% (inactive) | -1.08% (inactive) | 102% (inactive) | 99.6% (inactive) | 1.4% (inactive) | 5.4% (inactive)
COc1c(S(=O)(=O)n2nc(C)cc2C)ccc(Cl)c1Cl | 98 | 101% (inactive) | 98% (inactive) | 101% (inactive) | 98% (inactive) | -1.02% (inactive) | 99 | 98 | -2.76% (inactive) | 2.33% (inactive) | -5.31% (inactive) | 8.94% (inactive) | 1.75% (inactive) | 95.8% (inactive) | 86.2% (inactive) | 1.5% (inactive) | 2.6% (inactive)
Nc1nc2n(n1)C(c1cccc(Br)c1)CC(c1ccccc1)N2 (stereo not given) | 93.5 | 103% (inactive) | 93.5% (inactive) | 82% (inactive) | 88.8% (inactive) | -9.83% (inactive) | 98.7 | 88.8 | -3.33% (inactive) | 0.83% (inactive) | -6.41% (inactive) | 12.7% (inactive) | -1.81% (inactive) | 97.1% (inactive) | 86% (inactive) | 1.22% (inactive) | 12.1% (inactive)
COc1ccc(N(CC(=O)O)S(=O)(=O)c2ccc(OC)c(OC)c2)cc1 | 112 | 102% (inactive) | 112% (inactive) | 108% (inactive) | 90.3% (inactive) | -3.8% (inactive) | 94.1 | 90.3 | -3.38% (inactive) | 1.31% (inactive) | -15.1% (inactive) | -11.2% (inactive) | -1.32% (inactive) | 105% (inactive) | 99.1% (inactive) | -0.04% (inactive) | 0.87% (inactive)
CCSc1nc2c(c(=O)[nH]1)C(c1cccnc1)C(C(=O)OC(C)C)=C(C)N2 (stereo not given) | 95.5 | 83.5% (inactive) | 95.5% (inactive) | 90.9% (inactive) | 97.4% (inactive) | 15.6% (inactive) | 81.8 | 97.4 | -4.19% (inactive) | -0.33% (inactive) | -18.5% (inactive) | -8.67% (inactive) | -3.07% (inactive) | 92.3% (inactive) | 92.5% (inactive) | 0.98% (inactive) | 0.72% (inactive)
O=C(Nc1ccccc1)c1cnc2n(c1=O)CCS2 | 92.5 | 88% (inactive) | 92.5% (inactive) | 101% (inactive) | 91.1% (inactive) | -2.48% (inactive) | 93.5 | 91.1 | -4.8% (inactive) | -0.49% (inactive) | -8.84% (inactive) | 5.01% (inactive) | -0.69% (inactive) | 104% (inactive) | 97.2% (inactive) | 1.94% (inactive) | 2.15% (inactive)
COc1cc(NC(=O)CN(c2cc(C)cc(C)c2)S(=O)(=O)c2c(C)noc2C)cc(OC)c1 | 88.5 | 108% (inactive) | 88.5% (inactive) | 80.8% (inactive) | 83.8% (inactive) | -0.43% (inactive) | 84.3 | 83.8 | 0.9% (inactive) | -5% (inactive) | -14.8% (inactive) | -18.5% (inactive) | -4.92% (inactive) | 92.3% (inactive) | 87.5% (inactive) | 2.82% (inactive) | 4.61% (inactive)
CC(=O)N1c2c(cc(Br)cc2S(=O)(=O)N2CCN(c3ccccn3)CC2)CC1C (stereo not given) | 80.5 | 106% (inactive) | 80.5% (inactive) | 64.9% (inactive) | 86.6% (inactive) | -3.56% (inactive) | 90.2 | 86.6 | -1.05% (inactive) | 24.6% (inactive) | 6.66% (inactive) | 1.97% (inactive) | 1.49% (inactive) | 99.1% (inactive) | 95.6% (inactive) | 0.77% (inactive) | 0.3% (inactive)
